PubChem BioAssay AID651965 (National Center for Advancing Translational Sciences (NCATS), 2013)
The whole screen tested about 340,000 compounds, of which about 6,400 (1.9%) were called active. Inconclusive results (about 4%) are left out. Calls follow the shape of the dose curve; as a rule, active = well fitted falling curve with a large enough effect; inconclusive = small, poorly fitted or top-dose-only effect; inactive = no such curve, though single readings can be large or run the other way. The full list was thinned out, with actives kept by preference.

target: ATP-dependent Clp protease proteolytic subunit (Bacillus subtilis (strain 168)) (UniProt P80244); assay: qHTS Assay for Activators of ClpP; also: the source files actives as falling curves though it sought activators and does not explain the sign; nearly all actives have a fitted effect of over 65% in size; conditions: purified B. subtilis ClpP, FRET peptide cleavage, 20 min; series mostly up to 57.5 µM; activity change, negative = active: at the top concentration
Excerpt: The Clp protease proteolytic subunit (ClpP) is the core unit of the Clp complex belonging to the peptidase family S14 that hydrolyzes protein into small peptides in the presence of ATP and magnesium. It is ubiquitously expressed and is the major protease in bacteria. […] Unlike common antibiotics that simply interfere with the essential enzyme activity, ADEP binding activates the ClpP core in the absence of the regulatory Clp-ATPases leading to uncontrolled proteolysis and eventually cell death. Activators binding to the docking site on ClpP can also block formation of the ClpXP and ClpA/C-P holoenzyme complexes interfering with the normal biological functions of ClpP and thus have the potential to become new anti-microbials.
To identify activators of ClpP, a FRET based quenching reversal assay was developed using a purified B. subtilis ClpP and a decapeptide substrate (FRET-FV). The FRET-FV is tagged with a fluorescent molecule amino benzoic acid (donor) at the N-terminus and a nitrotyrosine quencher (acceptor) at the C-terminus. FRET-FV cleaves upon activation of ClpP with ADEP treatement and reverses the quenching effect of the nitrotyrosine causing an increase in fluorescence emission signal at 430nm. This assay was used to screen the Molecular Libraries Small Molecule Repository (MLSMR).
NIH Molecular Libraries Probe Production Centers Network [MLPCN]
NIH Chemical Genomics Center [NCGC]
Assay Submitter (PI): Michael Maurizi, National Cancer Institute
Two and a half microL/well of purified enzyme solution (final concentrations 10 microg/mL B. subtilis ClpP in 100 mM Tris/HCl pH8, 100 mM KCl, 0.05% low protease BSA, 2.5% glycerol, 0.01% Tween-20 buffer) was dispensed into 1536-well assay plates (Greiner, black solid, medium-binding plates) with Aurora Discovery BioRAPTR Flying Reagent Dispenser (FRD, Beckton-Dickenson). Compound solution (23 nL) was transferred to the assay plate using Kalypsys pin tool equipped with a 1536-pin tool. […] FRET signals at time 0 and after 20 min room temperature incubation were obtained using the PerkinElmer Envision plate reader with 320nm excitation and 430nm emission filters. Delta FRET value (Time 20 - Time 0) was calculated and normalized to the delta FRET value of positive control ADEP (5.8 microM final concentration) and negative control DMSO and no enzyme wells.
Potency is read from the fitted curve at half-maximal effect.

ATP-dependent Clp protease proteolytic subunit (Bacillus subtilis (strain 168)), sequence (P80244 whole entry, looked up): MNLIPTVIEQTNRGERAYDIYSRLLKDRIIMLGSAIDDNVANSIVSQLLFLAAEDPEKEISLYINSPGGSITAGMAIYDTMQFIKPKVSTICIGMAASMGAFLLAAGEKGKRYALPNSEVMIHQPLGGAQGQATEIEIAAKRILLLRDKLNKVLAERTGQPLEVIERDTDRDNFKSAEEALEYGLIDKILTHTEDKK

Activity change, negative = active, inactive:
OC[C@@H]1CN(Cc2ccncc2)C[C@H](n2cnc3c(N4CCN(c5ccccc5)CC4)ncnc32)O1 -3.11%
COc1cccc2[nH]c(C(=O)NCCc3ccccc3)cc12 4.06%
CCn1cc(/C=C(\NC(=O)c2ccc(C)cc2)C(=O)NCCN2CCOCC2)c2ccccc21 0.383%
COC(=O)c1ccc2nc(-c3cccc(Br)c3)c(Cc3ccccc3C(F)(F)F)n2c1 -11.9%
COC(=O)[C@]12CCCCC=C1N(Cc1ccc(Cl)cc1Cl)C(=O)[C@H](CC(=O)NCc1cccc3ccccc13)C2 -14.3%
CSCCC(c1nnnn1Cc1ccccc1)N1CCN(C/C=C/c2ccccc2)CC1 (stereo not given) -3.16%
COc1ccc(CC(=O)Nc2c(C(N)=O)oc3ccccc23)cc1 -4.43%
CCc1ccc(OCCCn2c(CCCNC(=O)C3CCCCC3)nc3ccccc32)cc1 1.41%
CCc1ccc(C(=O)COC(=O)c2ccco2)cc1 0.893%
CCOc1ccc2nc(N3CCCN(C(=O)Nc4ccccc4C)CC3)c(C#N)cc2c1 -2.23%
CCOC(=O)C1CCCN(C(=O)c2cc(-c3cccs3)oc2C)CC1 (stereo not given) -7.21%
c1ccc(Cc2c(-c3ccco3)nc3c4ccccc4ccn23)cc1 4.55%
O=C(CSc1nnc(-c2ccc(NS(=O)(=O)c3ccccc3)cc2)o1)NCC1CCCO1 (stereo not given) -5.44%
CC(=O)Nc1cccc(-c2ccnc3c2CC(C)(C(=O)NCc2ccccc2)O3)c1 (stereo not given) -13.9%
CC1(c2cccc(Br)c2)NC(=O)N(CC(=O)NCCC2=CCCCC2)C1=O (stereo not given) 2.55%
COc1ccc(C(C)(O)c2nc(-c3cc(F)cc(F)c3)cs2)cc1 (stereo not given) 0.362%
O=C(Nc1ccc(NC(=O)c2cccs2)cn1)c1ccco1 -3.98%
CCN1C(=O)[C@H]2[C@@H](c3ccc(-c4ccc(F)cc4)cc3)N[C@@](Cc3ccccc3)(C(=O)OC)[C@H]2C1=O -23.2%
COc1cccc(-c2cc(NC(C)=O)c3ncc(-c4cccc(C(C)=O)c4)n3c2)c1 -4.01%
COc1ccc(NC(=O)CCCC2CCCCC2)c(OC)c1 -2.51%
Cc1ccc(OCC(=O)Nc2ccc(Cl)c(-c3nc4ccccc4[nH]3)c2)cc1C 4.68%
CC1=C(C(=O)Nc2ccccc2)C(c2ccc(C)cc2)n2nc(SCc3ccccc3C)nc2N1 (stereo not given) -3.48%
Cn1c(=O)c2cc(NC(=O)NCCc3cccs3)ccc2n1Cc1cccc(C(F)(F)F)c1 4.93%
Cc1cccc(C(=O)Nc2ccccc2-c2nnn(CC(=O)Nc3ccc4c(c3)OCCO4)n2)c1 3.15%
COc1ccc(S(=O)(=O)NC(=O)C2(C)CCN2C(=O)COc2ccc(Cl)cc2)cc1 (stereo not given) -0.2%
CC(C)OC(=O)CC(=O)CC(O)c1cccc([N+](=O)[O-])c1 (stereo not given) 1.54%
CC(=O)Nc1cc(-c2cccc(CO)c2)cn2c(-c3cccc(C(F)(F)F)c3)cnc12 -10.7%
C[C@@H]1CN([C@@H](C)CO)C(=O)CCCn2nncc2CO[C@H]1CN(C)Cc1ccc(C(F)(F)F)cc1 -0.773%
Cc1cc(OCC(=O)NCC(O)c2ccccc2)c2c(C)c(C)c(=O)oc2c1 (stereo not given) 3.71%
COc1cc(C=C(OC(C)=O)c2ccc3c(c2)OCO3)cc(OC)c1OC -17.1%
CCCCNC(=O)c1ccc(-n2c(=S)[nH]c3ccccc3c2=O)cc1 0.235%
CCOC(=O)c1cnc(COc2ccccc2Cl)[nH]c1=O -13.7%
CCc1nc2ccc(C(=O)N3CCC(O)(Cc4ccccc4)CC3)cn2c1N(C)C(=O)Cc1ccccc1 -3.8%
COCCCn1cc(CN2CC(N(C)C)CS2(=O)=O)nn1 (stereo not given) -2.45%
C[C@@H]1CN([C@@H](C)CO)C(=O)c2cc(Br)cnc2O[C@H]1CN(C)Cc1ccc(-c2ccccc2)cc1 -0.688%
COc1ccc(-c2csc(Nc3cccc(C)n3)n2)cc1OC 2.08%
CC1(C)CC(=O)c2cc(C(=O)NCc3ccccc3)c(=O)[nH]c2C1 -8.46%
CCCCCc1c(-c2cccc(Br)c2)ncn1CCc1ccccc1OC -26.2%
Cc1cc(C)c(C2C3=C(Nc4c2c(C)nn4-c2ccccn2)c2ccccc2C3=O)c(C)c1 (stereo not given) -1.74%
CC1(C(=O)NS(=O)(=O)c2cccc(OC(F)F)c2)CCN1C(=O)C1CC1 (stereo not given) 1.45%
CC1(C(=O)NCc2cccc3ccccc23)CCN1Cc1ccc(-c2ccccc2)o1 (stereo not given) -22.3%

Potency, active:
CCCCN(CCCNC(=O)c1cc(Nc2ccccc2OC)nc2ccccc12)c1ccccc1 17.8 µM
NC(=O)CSC1=Nc2ccccc2C2=NC(CCC(=O)NCc3ccc(F)cc3)C(=O)N12 (stereo not given) 28.2 µM
O=C(c1cncc(Br)c1)N1CCN(c2ccc([N+](=O)[O-])cc2)CC1 28.2 µM
COc1cccc(NC(=S)N(Cc2ccc(C)cc2)Cc2ccccn2)c1 28.2 µM
COCCNC(=S)N1CCC(NC(=O)C23CC4CC(CC(C4)C2)C3)CC1 28.2 µM
O=C1CCCN1CCCNc1ncnc2c1[nH]c1ccccc12 22.4 µM
COc1ccc(NC(=O)CN(C)C(=O)c2cc(-c3ccc(C)o3)nc3ccccc23)cc1 25.1 µM
Cc1cc(OCC(=O)Nc2nccs2)c2c(C)c(C)c(=O)oc2c1 31.6 µM
Cc1cc(=O)oc2cc(OCC3CC(c4ccccc4Cl)=NO3)ccc12 (stereo not given) 28.2 µM
